Anthrax LF prot: inhibitors of Bacillus anthracis lethal factor protease. P15917. inhibition, % at 10 µM. multiplex microsphere protease cleavage assay, LF. actives 0.12% (n = 360,000); also: plate controls were buffer without enzyme for full effect and enzyme alone for no effect
MazEF act: MazEF (E. coli) toxin RNase activation | P0AE70 | AID 504720 | activation, % at 20 µM | actives 0.32% (n = 350,000) | FAM/BHQ RNA-DNA oligo cleavage fluorescence, 5 h; in the data active = activation above about 50%
Target sequence (P0AE70 whole entry, looked up): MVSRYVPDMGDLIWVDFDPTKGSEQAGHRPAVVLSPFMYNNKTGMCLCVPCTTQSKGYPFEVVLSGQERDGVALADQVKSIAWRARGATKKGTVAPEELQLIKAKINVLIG
BoNT F protease: blocks Botulinum neurotoxin F light chain protease. Multiplex microsphere protease cleavage assay, flow cytometry. inhibition, % at 10 µM. actives 0.22% (n = 360,000). AID 588497; in the data active = inhibition above about 35%, passing the limit was not always enough; inconclusive = no clear call, values can overlap the other calls; also: plate controls were buffer without enzyme for full effect and enzyme alone for no effect
BoNT A protease: inhibitors of Botulinum neurotoxin A light chain protease. actives 0.17% (n = 360,000). inhibition, % at 10 µM. multiplex microsphere protease substrate cleavage, flow cytometry; also: plate controls were buffer without enzyme for full effect and enzyme alone for no effect
Bead autofluor: compound fluorescence in toxin protease inhibitor counterscreen; compound autofluorescence counterscreen, microsphere flow cytometry; stronger effect = higher value; fluorescence intensity (concentration not given with the values); actives 3.1% (n = 360,000); AID 624483; in the data active = fluorescence intensity above about 16000; inconclusive = no clear call, values can overlap the other calls
An asterisk follows results filed as active; i = inactive; ? = inconclusive; . = not tested or not shown. Hits are enriched below; roughly 3.7% of the tested compounds scored in any of these assays. Rule as the data show it, unless noted: active = inhibition above about 30%; inconclusive = no clear call, values can overlap the other calls; inactive = below that.

SMILES	Anthrax LF prot	MazEF act	BoNT F protease	BoNT A protease	Bead autofluor
CCN1CCN(c2nc3sc4c(c3c(=O)n2-c2ccc(OC)cc2)CCCCC4)CC1	0.4	7.3	-2.6	-1.3	16947*
Cc1cccc(N(C)S(=O)(=O)c2ccc3[nH]c(=O)c(=O)[nH]c3c2)c1	3.6	-12.3	-1.2	?	16965*
COc1cc(NC(=O)CN(c2ccc(C)cc2)S(=O)(=O)c2c(C)noc2C)cc(OC)c1	-2.9	11.6	1.2	0.2	5306
O=[N+]([O-])c1ccc(O)c(/C=N/NC2=NS(=O)(=O)c3ccccc32)c1	0.8	-6.1	41.1*	6.1	2644
COC(=O)c1ccccc1NC(=O)Nc1cc(C)cc(C)n1	-1.3	-7.8	5.6	4.0	21356*
Cc1ccc(-c2nnn(CC(=O)N(Cc3ccccc3)C(C(=O)NC(C)(C)C)c3ccncc3)n2)o1 (stereo not given)	-2.5	-1.6	4.3	-0.7	20840*
COc1cccc(/C=N/N2CCN(c3ccccc3OC)CC2)c1	-4.8	-3.4	-4.7	-3.7	24263*
CCCCn1c(SCC(N)=O)nc2c(sc3ccccc32)c1=O	1.0	-3.0	-6.8	0.4	4154
COc1ccc(S(=O)(=O)N2CCCOC2CNC(=O)C(=O)NCCc2ccco2)cc1C (stereo not given)	-1.7	0.6	-8.5	-0.8	6372
COc1ccccc1NS(=O)(=O)c1cc(C(=O)NCC(c2ccco2)N2CCCCC2)ccc1C (stereo not given)	3.7	-2.0	0.1	4.8	4733
CN(C(=O)COC(=O)C1CCN(S(=O)(=O)c2cccs2)CC1)C1CCS(=O)(=O)C1 (stereo not given)	-2.9	-0.2	6.1	?	20892*
CCc1ccc(CNC(=O)CCn2ccc3cc(S(=O)(=O)N4CCCC4)ccc32)cc1	-3.5	-8.6	-1.0	0.0	5809
CC1Cc2ccccc2N1C(=O)CCS(=O)(=O)c1cccs1 (stereo not given)	13.0	-9.4	3.8	-0.7	6867
Oc1ccc(CCC2CCCCN2Cc2nc(C3CC3)no2)cc1 (stereo not given)	-5.7	6.2	-2.3	-0.5	4323
COc1cc(C(=O)Nc2ccc(S(=O)(=O)NC(C)C)cc2)cc(OC)c1OC	-3.0	5.5	0.0	0.3	16279*
CC(C)(CC(=O)O)CC(=O)N1CCN(c2cc(C(F)(F)F)nc3ccccc23)CC1	-2.0	8.7	0.1	0.4	3593
CC(=O)Nc1ccc(NC(=O)CCCc2ccccc2)cc1	-14.0	3.1	22.9	1.8	3121
NC(=O)CSc1nnc(COc2ccccc2)n1C1CCCCC1	1.3	-1.2	-0.9	1.5	19126*
CCOC(=O)c1c(NC(=O)C(Sc2ccccc2)c2ccccc2)sc(C(N)=O)c1C (stereo not given)	1.2	-4.3	-0.5	-1.0	23438*
CCOC(=O)c1ccc(NC(=O)CSc2nnnn2C2CCCCC2)cc1	-2.6	-2.8	3.8	0.2	2973
Cc1ccc(Oc2nn[nH]n2)cc1	-0.2	5.2	3.8	-0.4	11115
COc1ccc(S(=O)(=O)Nc2ccc3ccccc3c2)cc1C	1.1	4.7	-5.6	-3.8	25259*
Cc1c(Cl)cccc1N1C(=O)c2ccccc2C1=O	-3.5	13.9	-7.1	?	25160*
O=c1cc(C(F)(F)F)c2cc3c4c(c2o1)CCCN4CCC3	15.8	i	7.5	15.1	3966
C/C(=N/NS(=O)(=O)c1cccc([N+](=O)[O-])c1)c1c[nH]c2ccccc12	-3.6	56.2*	0.8	0.1	5620
SMILES	Anthrax LF prot	MazEF act	BoNT F protease	BoNT A protease	Bead autofluor
CCOC(=O)C1=C(N)n2c(s/c(=C/c3ccco3)c2=O)=C(C(=O)OC)C1c1ccco1 (stereo not given)	0.5	0.7	0.1	?	20070*
CS(=O)(=O)Nc1ccc(S(=O)(=O)N2CCCCCC2)cc1	0.6	2.6	-4.4	-0.2	5224
CSc1ncccc1C(=O)OCC(=O)C(C)(C)C	-3.5	5.6	-6.9	-1.0	4095
O=C(Cc1cccs1)Nc1nc(-c2ccc(F)cc2F)cs1	-1.3	2.2	-8.6	-5.8	17771*
CCOc1cccc(N(C(=O)CNC(=O)c2ccco2)C(C(=O)NCC2CCCO2)c2ccccc2)c1 (stereo not given)	7.6	8.1	17.6	0.2	2710
Cc1nnc(-c2cnn(C)c2N)n1Cc1ccccc1	-0.3	5.7	-12.2	-0.3	3944
O=C(Nc1ccccc1Br)c1ccc(N2CCCC2=O)cc1	0.9	2.5	4.0	-0.6	6305
CCOC(=O)n1c(SCC(N)=O)nc2ccccc21	-2.5	6.5	-16.6	-1.6	3304
Cc1ccc(S(=O)(=O)N2CCCOC2CNC(=O)C(=O)NCc2cccs2)cc1 (stereo not given)	-2.4	3.2	-4.9	-0.4	2977
Cc1ccc(-n2nc(C)c3c(C)c(CCC(=O)NCC4CCCO4)c(=O)n(C)c32)cc1 (stereo not given)	-4.2	5.0	-3.7	-0.6	5321
CCS(=O)(=O)N1CCN(C(=O)COc2ccc(-c3ccccc3)cc2)CC1	-21.4	2.4	0.2	-0.2	22952*
CC(C)Oc1cccc(-c2cc(C(=O)N3CCN(c4ncccn4)CC3)c3ccccc3n2)c1	-3.2	.	-3.4	?	23367*
